Screening data: PubChem BioAssay, several laboratories
Hits are enriched below; roughly 2.2% of the tested compounds scored in any of these assays.
sPLA2-III inh: Blocks human group III sPLA2 activity; Q9NZ20; QFRET BODIPY PC-A2 liposome hydrolysis, fluorescence; inhibition, % at 12.2 µM; hit rate 0.56% among 370,000;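 active = inhibition above mean plus 3 SD of compounds lying within the high and low control bounds, cut at about 19% in these data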;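 note: 0% = median of test compound wells and 100% = no enzyme DMSO wells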
Target sequence (Q9NZ20 whole entry, looked up): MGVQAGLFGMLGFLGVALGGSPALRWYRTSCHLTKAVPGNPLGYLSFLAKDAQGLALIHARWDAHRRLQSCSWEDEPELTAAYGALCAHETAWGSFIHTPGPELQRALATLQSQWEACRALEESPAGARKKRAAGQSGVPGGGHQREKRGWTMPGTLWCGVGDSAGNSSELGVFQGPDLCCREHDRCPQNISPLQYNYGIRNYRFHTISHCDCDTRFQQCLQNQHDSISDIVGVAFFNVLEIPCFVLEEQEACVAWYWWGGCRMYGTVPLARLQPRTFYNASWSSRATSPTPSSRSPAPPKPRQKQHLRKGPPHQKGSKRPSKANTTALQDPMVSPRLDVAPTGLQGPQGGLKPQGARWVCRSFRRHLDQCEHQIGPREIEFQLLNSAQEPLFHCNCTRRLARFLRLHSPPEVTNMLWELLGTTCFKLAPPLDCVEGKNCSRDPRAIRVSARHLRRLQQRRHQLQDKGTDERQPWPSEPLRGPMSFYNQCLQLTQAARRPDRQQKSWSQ
Efflux pump mplx: inhibitors of Candida antifungal efflux pumps expressed in yeast; S. cerevisiae Candida pump triplex, Nile Red efflux; inhibition, % at 10 µM; hit rate 0.44% among 330,000;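 active = plate passing quality check with inhibition over a set limit, or well fluorescence over plate mean plus 4 SD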;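 note: Nile Red retained in pooled yeast measured as flow cytometry median fluorescence; 0% = buffer negative control and 100% = Enniatin B positive control; higher means more Nile Red kept so more efflux inhibition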
Mot1-301 SUMO: SUMOylation pathway inhibition by Mot1-301 growth rescue | S. cerevisiae Mot1-301 growth rescue, ATP luminescence, 38.5C; percent above DMSO median, 100 means doubled | growth rescue, % at 18.8 µM | AID 2716 | hit rate 1% among 320,000;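 active = every valid replicate shows activation above 250% relative to neutral control wells; inactive = the rest, any valid replicate at or below 250%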;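 note: OY570 slx delta 5 strain wells were the positive control but not used for scaling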
SKN-1 inh: inhibitors of C. elegans SKN-1; C. elegans VP596 Pgst-4::GFP/RFP ratio, acrylamide-induced, 24 h; inhibition, % at 21.8 µM; hit rate 0.49% among 360,000;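 active = interference check ratio from 0.5 to 1.5 plus GFP to RFP signal ratio inhibition reaching or exceeding a fixed threshold, cut at about 30% in these data, passing the limit was not always enough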
Mot1 SUMO dose: yeast SUMO pathway inhibition in dose response | growth activity, percent, % at 42 µM | shares compounds with Mot1-301 SUMO | AID 493004 | S. cerevisiae Mot1-301 galactose growth, ATP luminescence, 24 h; -100 = growth of slx-deleted rescue strain | 2,300 tested, under 10 active;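 active = Signal drops as the depositor expects, and the fitted half-maximal dose is no more than ten times the top valid tested dose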;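 note: more negative values mean stronger growth rescue toward the control strain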
Numbers without * were called inactive; . = not tested or not shown; + = active, no number; ! = not confirmed by another sample; [ ] = another dose, or the depositor's remark.

SMILES	sPLA2-III inh	Efflux pump mplx	Mot1-301 SUMO	SKN-1 inh	Mot1 SUMO dose
CCCCN1C(=O)C(CC(=O)NCC2CCCCC2)CC(C(=O)N(CC)CC)=C1C (centres undefined)	8	.	.	2	.
C/C(=N/Nc1ccc(F)cc1)c1ccc(Cl)s1	8	0	384*	-9	0
CN1CCS/C1=C/C=C1\SC(=S)N(CC(=O)O)C1=O	-152	0	1	-10	.
CCN=C1NC(CCc2ccccc2)C(C(=O)OC)=C(C)N1Cc1ccc(C(F)(F)F)cc1 (centres undefined)	-4	.	.	.	.
Cc1nn(C)c(C)c1-c1c(C#N)c(N)nc2c1CCCCCC2	1	0	+	-21	0
Cn1c(SCC(=O)Nc2ccc(N3CCOCC3)c(Cl)c2)nnc1-c1ccccc1	.	0	692*	.	0
CCN(CC)C(=O)C1CCCN(c2ccc([N+](=O)[O-])cc2/C=N/NC(=O)c2cccc(Br)c2)C1 (centres undefined)	-1	0	648*	-6	0
NC(=O)c1ccc(CSc2nc3ccccc3s2)cc1	-1	0	4	-9	.
NS(=O)(=O)c1cccc(NC(=O)c2cccnc2Oc2ccccc2)c1	-5	0	936*	-9	0
COc1ccc2c(c1)[C@H]1[C@H](CO2)[C@H](c2ccccc2)[C@]2(C)C(=O)Nc3cc(Cl)ccc3C(=O)N12	.	0	107	-2	.
COC(=O)C1=C(C)N(Cc2ccccc2C(F)(F)F)C(=NCc2ccc3c(c2)OCO3)NC1CCc1ccccc1 (centres undefined)	-6	.	.	.	.
CCOc1ccc(/C=N/NS(=O)(=O)c2ccc(C)cc2)cc1OC	2	0	+	23	2
CC(=C/c1ccccc1)/C=N/N1CCN(Cc2ccc(C)cc2)CC1	1	0	139	3	.
O=C1C2CCCCN2C(=O)N1CCCCN1CCN(c2ccccc2Oc2ccccc2)CC1 (centres undefined)	-10	0	431*	-14	0
CCCCC(=O)Nc1nnc(/C=C/c2ccc(OC)cc2)s1	.	0	714*	10	0
Cc1[nH]nc2c1C(c1ccccc1)N(c1ccccc1)C2=O (centres undefined)	-1	.	.	.	.
Cc1ccc(/C=C/C(=O)OCC(=O)N(CC(C)C)c2c(N)n(Cc3ccccc3)c(=O)[nH]c2=O)o1	-2	0	812*	-2	0[21 µM]
COC(=O)c1ccc(CN2CCN(C3CCCCC3)C(CCO)C2)cc1 (centres undefined)	0	0	403*	6	-1
COc1cc([N+](=O)[O-])cc(/C=N/NC(=O)c2cc(C)nc3ccccc23)c1O	14	0	758*	22	1
Cc1c(C(=O)OCC(=O)Nc2ccc(S(N)(=O)=O)cc2)oc2c1ccc1ccccc12	-4	0	500*	8	-1
CCCCN1CCS(=O)(=O)N(Cc2cn(Cc3ccccc3Br)nn2)C(C(=O)OC)C1 (centres undefined)	5	.	.	.	.
CC(=O)Nc1ccc(S(=O)(=O)Nc2ccc(S(=O)(=O)Nc3ncccn3)cc2)cc1	7	0	+	-9	0
CCOc1ccccc1/C=N\Nc1cnn(Cc2ccccc2)c(=O)c1Cl	-19	0	+	12	0
Cc1ccc(CC(=O)O/N=C(\N)c2cccc([N+](=O)[O-])c2)cc1	2	0	448*	14	0
COc1ccccc1NC(=S)N(Cc1ccco1)Cc1cc2cccc(C)c2[nH]c1=O	-5	0	387*	4	0
SMILES	sPLA2-III inh	Efflux pump mplx	Mot1-301 SUMO	SKN-1 inh	Mot1 SUMO dose
COC(=O)C1=C(C)NC(C)=C([N+](=O)[O-])C1c1ccccc1C(F)(F)F (centres undefined)	-13	0	497*!	-5	-1
O=S(=O)(c1cccc(-c2nnco2)c1)N1CCCC1	-1	0	+	17	0
O=C(Nc1nc2c(F)c(F)c(F)cc2s1)c1ccco1	-4	0	0	13	.
O=C(NCC1CCN(C(=O)C(=O)c2cc3ccccc3o2)CC1)c1ccncc1	3	.	.	.	.
CCN1/C(=C/c2ccc3cc(C)ccc3[n+]2CC)Sc2cc(C)ccc21	-3	.	.	56	.
CC(C)(C)Nc1nc(Cl)nc(Nc2ccccc2)n1	3	0	-9	5	.
O=C(O)c1cccc(S(=O)(=O)N2CCN(c3ccccn3)CC2)c1	-2	0	-8	-10	.
O=C(NCCc1ccc(F)cc1)c1cccs1	-5	0	1	-1	.
CCOC(=O)N1CCN(CCC(=O)Nc2ccc(C)c(Br)c2)CC1	-12	0	-7	0	.
Cc1cccc(OCC(O)CN2C(C)(C)CC(O)CC2(C)C)c1 (centres undefined)	3	0	571*	11	0
CCOC(=O)c1c(C)[nH]c(O)c1C=Nc1ccccc1	2	0	883*	16	0
O=S(=O)(Nc1ccc(C(O)(C(F)(F)F)C(F)(F)F)cc1)c1cccs1	-37	.	.	.	.
O=C1CN(C(=O)COC(=O)c2ccco2)c2ccccc2N1	-4	0	10	9	.
NC1=[N+](Cc2ccccc2)C(Cc2ccccc2)C2C(=C3CCCCC3n3c(=O)n(-c4ccccc4)c(=O)n32)N1 (centres undefined)	0	.	.	.	.
COc1cc(/C=N/NS(=O)(=O)c2ccc(C)cc2)ccc1OCc1ccc(C(=O)O)cc1	-15	0	-3	2	.
CC1(C(=O)NS(=O)(=O)c2ccccc2)CCN1C(=O)Cc1cc(F)ccc1F (centres undefined)	17	.	.	7	.
Cc1cccc(C)c1OC(=O)c1ccccc1	-5	.	.	-3	.
O=C(c1ccc([N+](=O)[O-])o1)N1CCN(c2nc3c(Cl)cccc3s2)CC1	7	0	769*	-4	-1
Cc1ccc(C(=O)N/C(=C\c2cccs2)C(=O)NCCc2c[nH]c3ccccc23)cc1	-76	0	494*	15	0
COc1ccc(CCC(=O)NNC(=O)c2ccccn2)cc1OC	7	.	.	13	.
CCC(=O)N1CCC1(C)C(=O)NCc1ccc(SC)cc1 (centres undefined)	-1	.	.	2	.
Cc1cc2ncc(C(=O)N=CN(C)C)cn2n1	5	0	498*	2	0
COc1ccc(NC(=O)CSc2nccc(C)n2)cc1	6	0	+	-8	0
Cc1ccsc1/C=N/NC(=O)C1CC(=O)N(c2ccccc2)C1 (centres undefined)	2	0	36	2	.
CCC(C)(C(=O)NC1CCCC1)N(C(=O)c1ccccn1)c1ccc(C)cc1 (centres undefined)	-3	0	653*	4	0
O=C1C(=O)c2ccc(-c3ccccc3)cc2-c2ccccc21	4	0	-46	-16	.
COC(=O)[C@@]12C[C@@H](CC(=O)N3CCSCC3)C(=O)N(Cc3cccc4ccccc34)C1=CCC(C)(C)C2	-7	.	.	13	.
COc1ccc(-c2noc(N3CCC(C(=O)Nc4cccc(OC)c4)CC3)n2)cc1	-31	0	11	-21	.
